61 compounds from PubChem BioAssay AID588726 (The Scripps Research Institute Molecular Screening Center, 2011) can be followed below.

About 8,200 (2.3%) of roughly 360,000 compounds were called active. No stated cut-off is given here; in the data, active means inhibition above about 27%; inactive means the rest. The entries come from a sample that favours actives as a whole.

In this assay the target is Fructose-bisphosphate aldolase (Mycobacterium tuberculosis (strain ATCC 25618 / H37Rv)) (UniProt P9WQA3). Description: M. tuberculosis aldolase activity blockers – biochemical, fluorescence, strain H37Rv, primary screen (AID 588726).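 Further: 0% = vehicle and 100% = reference inhibitor.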 Conditions: purified M. tuberculosis FBA, fluorescence read-out, at 1 µM, stronger effect = higher value.
Chain of Fructose-bisphosphate aldolase (Mycobacterium tuberculosis (strain ATCC 25618 / H37Rv)) (P9WQA3 whole entry, looked up): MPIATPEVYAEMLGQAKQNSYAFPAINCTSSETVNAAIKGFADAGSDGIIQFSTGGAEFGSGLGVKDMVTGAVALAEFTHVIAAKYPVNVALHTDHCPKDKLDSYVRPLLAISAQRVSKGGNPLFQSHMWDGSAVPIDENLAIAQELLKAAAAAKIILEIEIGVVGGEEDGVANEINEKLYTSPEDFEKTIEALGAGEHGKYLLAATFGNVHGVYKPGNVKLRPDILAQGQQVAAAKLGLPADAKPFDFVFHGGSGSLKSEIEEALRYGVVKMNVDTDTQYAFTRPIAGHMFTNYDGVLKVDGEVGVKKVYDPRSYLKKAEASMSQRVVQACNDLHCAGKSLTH
What is called inhibition is the relative decrease from the control value, in per cent. In the case of `C=CCn1c(N)c(S(=O)(=O)c2cccs2)c2nc3ccccc3nc21`, the inhibition was 163% (active).

In the case of `Cc1ccccc1/[N+]([O-])=C/c1ccncc1`, the inhibition was 0.03% (inactive).

For the compound `CN(C)/C=N/c1cc(=O)n(C)c(=O)n1CC1CC1`, the inhibition was -0.52% (inactive).

As to `CCCn1nc(NS(=O)(=O)c2ccccc2)c2cc3cc(C)ccc3nc21`, the inhibition was -1.36% (inactive).

On to `COC(=O)c1sc(-c2ccc(C(C)(C)C)cc2)cc1NC(=O)/C=C/C(=O)O`, for which the inhibition was 1.9% (inactive).

Consider `Cc1ccccc1Nc1c(-c2ccccc2)nc2ncccn12`, for which the inhibition was 2.19% (inactive).

As to `O=C(NCCCN1CCOCC1)c1cnn2c(-c3ccccc3)cc(-c3ccccc3)nc12`, the inhibition was 34.3% (active).

As to `CCOC(=O)C1CN(S(=O)(=O)c2ccc(OC)cc2)c2cc(Cl)ccc2O1` (stereo unspecified), the inhibition is 2.59% (inactive).

In the case of `CC(Oc1cccc(Cl)c1)C(=O)NC1CC(C)(C)NC(C)(C)C1` (stereo unspecified), the inhibition is 0.76% (inactive).

For the compound `Cc1ccc2[nH]c(=O)c(-c3nc4c(C)cccn4c3NCc3ccco3)cc2c1`, the inhibition is 4.83% (inactive).

Consider `CCc1ccc(-c2cc(C(=O)NCc3ccco3)c3ccccc3n2)s1`, for which the inhibition was 54.1% (active).

Take `O=C(COC(=O)c1ccc(S(=O)(=O)N2CCCCCC2)cc1)Nc1ccccc1C(F)(F)F`: the inhibition is 4.5% (inactive).

Take `O=C(N=C1SC2CS(=O)(=O)CC2N1c1cc(Cl)ccc1Cl)C1CC1` (stereo unspecified): the inhibition is 0.93% (inactive).

Regarding `O=C(O)CSc1ccc(S(=O)(=O)N2CCCC2)cn1`, the inhibition was -0.83% (inactive).

On to `O=C(Nc1ccc2nccnc2c1)c1ccco1`, for which the inhibition is 50.1% (active).

As to `O=C(c1ccc(Cl)s1)N(Cc1nnc(-c2ccccc2Cl)o1)C1CC1`, the inhibition was -1.65% (inactive).

On to `CCOC(=O)c1[nH]c2ccc(OC)cc2c1NC(=O)N1CCOCC1`, for which the inhibition was 28.4% (active).

`O=C(O)C1CCC(CNS(=O)(=O)c2ccc(Br)cc2)CC1` (stereo unspecified): the inhibition is 0.74% (inactive).

With `Cc1cccc(NC(=O)COc2ccc(Br)cc2C)n1`, the inhibition was 2.29% (inactive).

As for `CCOC(=O)N1CCN(C(=O)c2n[nH]c(=O)c3ccccc23)CC1`, the inhibition was -0.89% (inactive).

Turning to `CCCCCC1CC(COc2ccccc2)OC1=O` (stereo unspecified), the inhibition is -2.11% (inactive).

For the compound `CC1(C)C2CC[C@]3(C)C(CC=C4[C@@H]5C[C@@](C)(CO)CC[C@]5(C(=O)O)CC[C@]43C)[C@@]2(C)CC[C@@H]1O` (stereo partly specified), the inhibition was 0.29% (inactive).

Turning to `COc1ccc(NC(=O)CN(C)C(=O)c2cc(C)oc2C)cc1`, the inhibition is 0.68% (inactive).

Regarding `O=c1c2[nH]c3ccc(Cl)cc3c2ncn1Cc1ccccn1`, the inhibition was -2.42% (inactive).

`CCc1nc2c(OCC(N)=O)cccn2c1N(C)C(=O)c1ccc(OC)cc1`: the inhibition is -2.06% (inactive).

As for `O=c1cc(-c2ccccc2)[nH]c2cc(F)ccc12`, the inhibition is 5.51% (inactive).

As to `CC(C)C(NC(=O)OCc1ccccc1)C(=O)OCC(=O)N1C(C)CCCC1C` (stereo unspecified), the inhibition is 2.57% (inactive).

For `Cc1ccc2c(Cl)c(C(=O)NCCCn3ccnc3)sc2c1`, the inhibition was -2.28% (inactive).

With `COc1ccccc1CCNC(=O)C1CCN(C(=O)/C=C/c2ccccc2)CC1`, the inhibition is 81.2% (active).

As for `CS(=O)(=O)N(CC(=O)N1CCCC1)Cc1ccccc1`, the inhibition is 1.15% (inactive).

In the case of `O=C(CN(Cc1ccc(Br)cc1)S(=O)(=O)c1ccccc1)NCc1ccncc1`, the inhibition was 3.05% (inactive).

As to `Cn1c(CCc2ccccc2)nnc1SCC(N)=O`, the inhibition is -0.79% (inactive).

For `Fc1ccc(COc2ccc(-c3nnco3)cc2)cc1`, the inhibition was -0.19% (inactive).

For `COc1cccc(CCNC(=O)COc2cccc3c2OC(C)(C)C3)c1`, the inhibition was -1.69% (inactive).

With `O=[N+]([O-])c1cccc(Nc2c3ccccc3nc3ccccc23)c1`, the inhibition was 122% (active).

In the case of `CC(=O)NCCC(=O)Nc1nc(C)c(Cc2ccc3c(c2)OCO3)s1`, the inhibition was -0.89% (inactive).

Turning to `CCCCn1c(O)c(N=NC(=O)Cn2c(C(F)(F)F)nc3ccccc32)c2ccccc21`, the inhibition was 3.68% (inactive).

Take `C[C@H]1CN([C@@H](C)CO)C(=O)c2cc(-c3cccc(F)c3)cnc2O[C@@H]1CN(C)S(C)(=O)=O`: the inhibition was 2.59% (inactive).

With `N/C(=N\S(=O)(=O)c1ccc(Cl)cc1)N1CCOCC1`, the inhibition is -1.72% (inactive).

For the compound `Cc1nc2c(-c3ccccc3)c(C)[nH]n2c(=O)c1Cl`, the inhibition was 47.5% (active).

For `O=C(c1ccc(Cl)cc1)n1cnc2ccccc21`, the inhibition was 5.13% (inactive).

Consider `CCCC(C(=O)NCc1ccco1)N(C(=O)CNS(=O)(=O)c1ccccc1)C1CCCC1` (stereo unspecified), for which the inhibition was 0.18% (inactive).

Take `CC(=O)Nc1cccc(Nc2ccc(C#N)cc2)c1`: the inhibition is 0.34% (inactive).

As for `CCC(C)N(C(=O)COC(=O)C1C(C(=O)OC)=C(C)NC(C)=C1C(=O)OC)C1CCS(=O)(=O)C1` (stereo unspecified), the inhibition was 74.9% (active).

Regarding `C=CCn1cc(-c2cccc(C(F)(F)F)c2)cc(C#N)c1=O`, the inhibition was 47.4% (active).

Take `CCOC(=O)c1cc(C)sc1NC(=O)C1CCC1`: the inhibition is 4.25% (inactive).

Consider `COc1cc2c(cc1OC)C(C(C)C)=NC(C)(C)C2`, for which the inhibition was 140% (active).

Regarding `O=C(CN(C(=O)CNC(=O)c1cccs1)c1cccc(F)c1)NC1CCCCC1`, the inhibition was -0.45% (inactive).

Take `CC(=O)c1cc2c(cc1NC(=O)CN1CCCCCC1)OCO2`: the inhibition was 0.04% (inactive).

In the case of `Cc1ccc(C2=NN(C)c3nc4ccccc4n3C2)cc1`, the inhibition is 13.4% (inactive).

As for `N#Cc1ccccc1NC(=O)c1cccc(COc2ccc(Cl)cc2Cl)c1`, the inhibition was -1.7% (inactive).

As for `Cc1ccc2nnn(Cc3cccc(C(C)(C)C)c3O)c2c1`, the inhibition is -1.49% (inactive).

For the compound `Cc1noc(C)c1-c1ccc2ncnc(NC(C)c3ccco3)c2c1` (stereo unspecified), the inhibition was 8.84% (inactive).

Regarding `Cc1c(NC(=O)c2cc(-c3ccc(Cl)s3)nc3ccccc23)c(=O)n(-c2ccccc2)n1C`, the inhibition is 13% (inactive).

For `CCc1ccc(Oc2coc3cc(O)ccc3c2=O)cc1`, the inhibition was 70.2% (active).

As to `CCCc1nc2oc3c(=O)[nH]cnc3c2c2c1COC(C)(C)C2`, the inhibition was 40.7% (active).

For `O=C(CN1CCN(C2CCS(=O)(=O)C2)CC1)N1N=C(c2ccc(Cl)cc2)CC1c1ccco1` (stereo unspecified), the inhibition was -0.95% (inactive).

Turning to `S=c1[nH]nc(Nc2ccccc2)s1`, the inhibition was 3.65% (inactive).

In the case of `CC1(C)CC(=O)c2c(n(S(=O)(=O)c3ccccc3)c3ccc(NS(=O)(=O)c4ccccc4)cc23)C1`, the inhibition was -1.63% (inactive).

With `Cc1cc(C(=O)COc2ccc(Br)cc2F)c(C)n1C1CC1`, the inhibition is 0.29% (inactive).

For the compound `COc1ccccc1C(=O)Nn1c(-c2cccs2)nc2ccccc2c1=O`, the inhibition is 0.05% (inactive).
